Assay outcomes as filed in PubChem.
L major viab – Leishmania major promastigote growth inhibition; Leishmania major promastigotes, resazurin fluorescence viability; inhibition, % at 10 µM; actives 9% (n = 200,000); AID 1063; in the data active = inhibition above about 50%;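 also: promastigotes grown with compound for 44 hours at 28 °C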
WT yeast gro inh – growth inhibition of WT yeast, mitochondrial fusion screen. actives 2.1% (n = 190,000). inhibition, % at 10 µM. mitochondrial fusion phenotypic screen, WT strain; in the data active = inhibition above about 58%; tested in S. cerevisiae
RAM inhibit – blocks the yeast RAM network | S. cerevisiae dse1pr::URA3 reporter, 5-FOA growth OD615, 2 d; analog-sensitive cbk1-as2 kinase mutant strain | inhibition, % at 50 µM | actives 1.8% (n = 190,000) | AID 868;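 active = inhibition above a set limit, 3 SD over mean compound inhibition, cut at about 8.4% in these data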;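 also: inhibition rescues growth on 5-FOA so higher OD means more RAM inhibition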
CHOP inh – CHOP inhibition in unfolded protein response; CHO-K1 CHOP-promoter luciferase, tunicamycin-induced, 15-18 h; inhibition, % at 10 µM; actives 3.8% (n = 220,000); AID 2732;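 active = compounds that reduced the stress-induced luciferase reporter signal by more than about 70% of percent inhibition, limit read from the data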
Of the large screens only hits and unclear results are named; the others gave an inactive call. Shown are actives, neighbours in structure and some others; about 13% of the full set was active somewhere.

CCOc1ccc(S(=O)(=O)N2CCCCC2)c2ccccc12	RAM inhibit 9.4
CC(C)NCCOCCSc1ccc(Cl)cc1	L major viab 90.0
COc1cc(/C=N/NC(=O)c2cccc([N+](=O)[O-])c2)ccc1OCc1ccccc1	none
COc1ccc(-c2cc(C)nc(SCC(=O)c3cccc([N+](=O)[O-])c3)n2)cc1	none
N=c1n(CCN2CCCCC2)c2ccccc2n1CC(O)COc1ccccc1 (centres undefined)	L major viab 101
COc1ccc(-n2cc(CNCCc3nc(C)cc(C)n3)c(-c3ccccc3Cl)n2)cc1	none
CCN1CCN(c2ccc(NC(=O)c3ccccc3F)cc2Cl)CC1	L major viab 75
COc1ccc(CNC(=O)CSc2nnc3c(Cl)cc(C(F)(F)F)cn23)cc1OC	none
CC(C)(C)NC(=O)NC(=O)COc1ccc(Br)cc1Br	CHOP inh 83.1
CSc1nsc(SCC(=O)Nc2nc3ccc(C)cc3s2)n1	none
COc1ccccc1CNC(=O)c1ccc(-c2ccccc2C(F)(F)F)o1	WT yeast gro inh 64.1
Cc1cccc(C)c1NC(=S)NC(C)(C)CO	none (no result: L major viab, WT yeast gro inh, RAM inhibit)
CC1(C)C2CCC1(CS(=O)(=O)Nc1ccc(S(=O)(=O)N3CCCC3)cc1)C(=O)C2 (centres undefined)	L major viab 50
O=C(COc1ccc(Br)cc1Cl)NC(=O)Nc1ccc2c(c1)OCCO2	none
CCOC(=O)C1=C(C)N(CCCCCC(=O)O)C(=O)NC1c1ccccc1Cl (centres undefined)	none
COC(=O)[C@@]1(Cc2ccccc2)[C@H]2c3cc(C(=O)N4CCCC4)n(CCSCCO)c3C[C@H]2CN1C(=O)c1ccccc1	none
Cc1cccc(N2CCN(C(=O)Cc3ccc(Br)cc3)CC2)c1C	none
COc1cc(/C=C2/NC(=O)N(Cc3ccccc3F)C2=O)ccc1Oc1ccc([N+](=O)[O-])cn1	L major viab 80
COc1ccccc1N(C)S(=O)(=O)c1ccc(C(=O)OCC(=O)N2CCC2)cc1	L major viab 83
COc1ccc(-c2ccc(/C=C3/C(=N)N4C=CSC4=NC3=O)o2)c([N+](=O)[O-])c1	CHOP inh 82
Cc1ccc2nc(NC(=O)CCNS(=O)(=O)c3cccs3)sc2c1	CHOP inh 73.3
CC(C)Oc1cccc(C(=O)C2CCCN(Cc3cnn(C(C)C)c3)C2)c1 (centres undefined)	L major viab 85
O=C(NNC(=O)c1ccccn1)c1cccc([N+](=O)[O-])c1	L major viab 58
COc1ccc(NC(=O)CCN2CCN(S(=O)(=O)c3ccc(OC)cc3)CC2)cc1	none
O=C(Nc1ccc(C(F)(F)F)cc1)c1cnc(N2CCN(c3ccccn3)CC2)c2ccccc12	CHOP inh 81.2
COc1ccc(OCC(=O)Nc2cc(-c3nn(C)c(=O)c4ccccc34)ccc2N2CCOCC2)cc1	none (no result: L major viab, WT yeast gro inh, RAM inhibit)
O=C(CN(CCO)c1ccccc1)Nc1ccc(Cl)c(S(=O)(=O)N2CCOCC2)c1	none
CCn1c(O)c(C=NCc2cccs2)c(=O)n(CC)c1=S	CHOP inh 73.2
O=C(Nc1ccc2c(c1)CCC2)c1ccc(F)c(S(=O)(=O)N2CCOCC2)c1	L major viab 78
O=C(c1ccccc1)c1ccc(Sc2ccc([N+](=O)[O-])cc2)cc1	none (no result: L major viab, WT yeast gro inh, RAM inhibit)
c1ccc(CC2CCN(c3ncnc4sccc34)CC2)cc1	WT yeast gro inh 63, CHOP inh 74
N=c1c2c(-c3ccccc3)c(-c3ccccc3)n(Cc3ccco3)c2ncn1CCCN1CCOCC1	L major viab 100
CCCN(CCC)CC(O)CN(c1ccccc1)S(=O)(=O)c1ccc(C)cc1 (centres undefined)	L major viab 97.1
CC1CCCC(NC(=O)c2cn(C)c3ccc(S(=O)(=O)N4CCCC4)cc3c2=O)C1C (centres undefined)	L major viab 63, CHOP inh 80
COc1ccc(-c2csc(N3C(=O)C4C5c6ccccc6C(c6ccccc65)C4C3=O)n2)cc1 (centres undefined)	L major viab 60
O=C(NCC1(c2ccccc2)CCCC1)c1ccc(Br)o1	none
COc1ccc(C2c3c(ncn(CCN4CCOCC4)c3=N)Oc3ccc4ccccc4c32)cc1OC (centres undefined)	L major viab 100
COc1ccccc1CNCC(O)Cn1c2ccccc2c2ccccc21 (centres undefined)	L major viab 99.8
COC(=O)[C@@]1(Cc2ccc(F)cc2)[C@H]2c3cc(C(=O)N(C)C)n(CCc4ccc(OC)c(Br)c4)c3C[C@H]2CN1C(=O)c1ccccc1	RAM inhibit 8.7
Cc1cc(Br)ccc1S(=O)(=O)n1ccnc1C	L major viab 84.1
O=C(NCc1cccc(Cl)c1)c1cnn2c1NC(c1ccco1)CC2C(F)(F)F (centres undefined)	CHOP inh 91
CCOC(=O)C1(CCCc2ccccc2)CCN(Cc2nccn2CC)CC1	L major viab 75, WT yeast gro inh 59
Cc1ccc(-c2[nH]c3ccccc3c2SCCNC(=O)c2ccc(S(=O)(=O)N3CCOCC3)cc2)cc1	L major viab 99.5
C=CCN1C(=O)/C(=c2\sc3nc(=O)c(Cc4ccc(OC)c(OC)c4)nn3c2=O)c2ccccc21	none (no result: L major viab, WT yeast gro inh, RAM inhibit)
CCOC(=O)C(=N/O)/C(C)=N/NC(=O)C(=O)Nc1ccc(Cl)cc1	CHOP inh 73 (no result: L major viab, WT yeast gro inh, RAM inhibit)
CC1=Nc2ccccc2/C1=C\c1sc(Nc2ccc(C)cc2)nc1O	L major viab 73.2, WT yeast gro inh 60.8
Cc1ccc(CSc2nc3c(c(SCC(=O)O)n2)CCCC3)cc1	none
CCN(CC)CCNC(=O)c1cc2c(-c3ccc(Cl)cc3)nn(C)c2s1	L major viab 100
COc1ccc(CNCC(O)(c2ccc(Cl)cc2)c2ccc(Cl)cc2)cc1OC	none
CSc1nc2nc(-c3ccc(F)cc3)c(CCN3CCN(C)CC3)cn2n1	none
Cc1ccc(C)c(NC(=S)N(CCc2nc3cc(C)c(C)cc3[nH]2)Cc2cccnc2)c1	none
Cc1ccc(CNC(=O)C2CCN(S(=O)(=O)N3CCC4(CC3)OCCO4)CC2)cc1	none
CCOc1ccc(N(C(=O)Nc2ccccc2)C2=NCCC2)cc1	none
O=C(NCCCn1ccnc1)c1ccc(N2CCCCCC2)c([N+](=O)[O-])c1	L major viab 90.3
Cc1cc(/C=C2\SC(=S)NC2=O)c(C)n1-c1ccccc1	none (no result: L major viab, WT yeast gro inh, RAM inhibit)
O=C(c1ccccc1F)N(Cc1ccc2c(c1)OCO2)Cc1cc2cc3c(cc2n2nnnc12)OCO3	L major viab 87
COC(=O)c1cccc(NC(=O)NC(=O)c2ccccc2Cl)c1	none (no result: L major viab, WT yeast gro inh, RAM inhibit)
Cc1ccc(CSc2nccc(-c3c(C)nc4ccccn34)n2)cc1	none (no result: L major viab, WT yeast gro inh, RAM inhibit)
COc1ccccc1Oc1c(C)oc2c(CN(C)C)c(O)ccc2c1=O	none
O=C(NCc1ccncc1)C(=O)NC1CC1	none
CN=C1SC(C(=O)Nc2ccccc2Cl)CC(=O)N1c1ccc(OC(F)(F)Cl)cc1 (centres undefined)	none
CCOC(=O)c1c(CSc2ccccc2)n(C)c2cc(Br)c(O)c(CN(C)C)c12	none (no result: L major viab, WT yeast gro inh, RAM inhibit)
CCc1cc(C(=O)Nc2cc(S(=O)(=O)N(C)C)ccc2C)sc1C	L major viab 99
COc1cccc(CNc2cc(CSc3ccc(Cl)cc3)nc(C)n2)c1	none
Cc1cc(C)c(NC(=O)Cn2nc(-c3ccccc3)nc2-c2ccccc2)c(C)c1	none
O=C(c1ccc2c(=O)n3c(nc2c1)CCCCC3)N1CCN(C(c2ccccc2)c2ccccc2)CC1	none
Cc1ccccc1NC(=S)N/N=C1\CC(C)(C)Oc2ccc(O)cc21	L major viab 83.7
